Compounds with a hit are over-represented: about 1.9% of the library has one in this group of screens.
H9c2 protect – myocardial damage modulation in H9c2 cells | 360,000 tested, 0.63% active | H9c2 cardiomyocytes, H2O2 injury protection, ATPLite, 2 h | protection from H2O2 cell death, % at 20 µM | AID 588492;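 active = compounds giving at least 50% protection of heart cells from peroxide-induced death in the single-dose screen, raw or plate-pattern-corrected value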;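 also: 0% = DMSO wells with peroxide and 100% = DMSO wells without peroxide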
PP5 inh – PP5 (human) phosphatase inhibition; P53041; purified PP5c, OMFP substrate fluorescence; inhibition, % at 6.7 µM; 320,000 tested, 0.18% active;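 active = inhibition above the campaign's mean inhibition across all tested compounds plus 3 SD, cut at about 9.5% in these data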;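 also: 0% = DMSO only and 100% = 100 µM cantharidin control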
ATG4B inh – blocks human ATG4B protease cleavage of LC3 substrate; Q9Y4P1; ATG4B cleavage of LC3-PLA2, NBD-HPC fluorescence, 1 h; inhibition, % at 8.33 µM; 340,000 tested, 0.51% active; AID 504462; in the data active = inhibition above about 40%
PP1 counter – PP1-alpha (human) inhibition in PP5 counter-screen. P62136. 320,000 tested, 0.9% active. AID 2235. purified PP1alpha, OMFP fluorescence. inhibition, % at 6.7 µM;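 active = inhibition above the mean inhibition of all tested compounds plus 3 SD, computed separately for each screening campaign, cut at about 15% in these data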
Target sequence (P62136 whole entry, looked up): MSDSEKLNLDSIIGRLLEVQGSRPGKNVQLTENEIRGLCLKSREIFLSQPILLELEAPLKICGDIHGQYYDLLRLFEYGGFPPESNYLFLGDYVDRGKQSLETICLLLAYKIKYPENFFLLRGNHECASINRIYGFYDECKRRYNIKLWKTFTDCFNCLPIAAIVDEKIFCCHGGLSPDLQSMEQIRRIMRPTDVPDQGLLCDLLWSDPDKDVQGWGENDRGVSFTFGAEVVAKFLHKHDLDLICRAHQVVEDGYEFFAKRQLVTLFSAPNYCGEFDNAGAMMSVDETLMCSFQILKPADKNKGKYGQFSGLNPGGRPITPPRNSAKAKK
The depositor's hits bear a star; nt = no result given.

SMILES | H9c2 protect | PP5 inh | ATG4B inh | PP1 counter
CCCCn1c(-c2ccc(Cl)c(Cl)c2)nc2cc3[nH]c(=O)c(C(C)C)nc3cc21 | -12 | 4 | -10 | 16*
O=C1/C(=C/c2ccccc2)SC(=S)N1CC(=O)N1CCCCC1c1cccnc1 (centres undefined) | -6 | 2 | 1 | 17*
O=C(Nc1nnc(-c2ccco2)o1)c1ccc2ccccc2c1 | 64* | 0 | -15 | 10
COc1ccc(CN(CCN(C)C)c2ccccn2)cc1 | -2 | 1 | -4 | -3
Cc1nn(-c2ccccc2)c(Cl)c1C(=O)NNC(=O)c1ccccc1O | 57* | 2 | -1 | 0
COC(=O)c1ccc(Cn2nnc3c(=O)[nH]c(C4CCN(S(=O)(=O)c5cc(C)ccc5C)CC4)nc32)cc1 | -5 | 6 | -5 | 16*
Cc1ccc(OCC(=O)N/N=C/c2cccc3cccnc23)cc1 | 56* | 1 | -14 | 0
Cc1ccc2nc(-c3ccc(NC(=O)CSc4nc(N)cc(=O)[nH]4)cc3)sc2c1 | -8 | -2 | -10 | 16*
Cc1nc2ccccc2n1CC(=O)NN | 6 | 1 | -6 | -5
COc1ccc(NC(=O)CSc2nc3scc(C)c3c(=O)[nH]2)cc1 | 1 | 1 | 3 | -1
C/C(=N/NC(=O)c1cccs1)c1cccc(N)c1 | 35 | 1 | -2 | 0
COc1ccc(CNC(=O)COC(=O)CCc2nc3ccccc3c(=O)[nH]2)cc1 | 48 | 1 | -1 | -1
Cc1ccccc1-c1n[nH]nc1C1=CC(=O)CC(C)(C)C1 | 10 | nt | nt | nt
Cc1ccc(C(=O)Nc2cccc(C(=O)N/N=C/c3ccc(F)cc3)c2)cc1 | 7 | -1 | -7 | 2
COc1cccc2c(SCC(=O)N/N=C/c3ccc(O)cc3O)cc(C)nc12 | 81* | nt | -1 | nt
CCOc1cc(/C=N/NC(=O)CNc2ccc(C)cc2)ccc1OC(=O)c1ccccc1 | 2 | 2 | -2 | 15*
CC1CCCCC12NC(=O)N(CC(=O)Nc1nccs1)C2=O (centres undefined) | 0 | nt | -5 | nt
COc1cc(OC)c(-c2nn3c(-c4ccco4)nnc3s2)cc1OC | 74* | nt | -24 | nt
Oc1c(Br)cc(CNC2CCCCC2)cc1Br | 3 | nt | 2 | nt
COc1ccc2nc(C)cc(SCC(=O)N/N=C/c3ccccc3)c2c1 | 4 | 0 | -17 | -4
CC(=O)NC1C(=O)N(CCN2CCOCC2)c2ccc(C)cc21 (centres undefined) | 11 | 7 | 6 | 57*
COc1cc(NC(=O)c2cc3c(C)nc4ccccc4c3o2)cc(OC)c1OC | 66* | 3 | -23 | -1
CCN(C[C@H]1N[C@@](C)(C(=O)OC)[C@H]2C(=O)N(Cc3ccccc3)C(=O)[C@@H]12)C(=O)c1ccc(C(C)(C)C)cc1 | 57* | nt | -12 | nt
COc1cc(/C=C/c2ccc3cccc(O)c3n2)cc(OC)c1OC | 39 | 2 | -4 | 8
CCC(=O)NC(c1cccs1)c1cc(Cl)c2cccnc2c1O (centres undefined) | 36 | 1 | 1 | 12
SMILES | H9c2 protect | PP5 inh | ATG4B inh | PP1 counter
O=C(COc1ccc(Cl)cc1)NCc1n[nH]c(=O)c2ccccc12 | 81* | -1 | 10 | 1
O=C(Nc1nc(-c2cc(F)ccc2F)cs1)C1=NN(c2ccccc2)C(=O)CC1 | 51* | 3 | -16 | 3
COc1cc(/C=C2\CC/C(=C\c3cc(OC)c(O)c(OC)c3)C2=O)cc(OC)c1O | 65* | 1 | 21 | 1
CCOc1ccc(C(=O)N/N=C/c2ccc(-c3ccc(S(=O)(=O)Nc4ncccn4)cc3)o2)cc1 | 8 | 0 | -7 | -1
O=C(CNC(=O)c1ccc2c(c1)OCCO2)N/N=C/c1ccc(O)cc1O | 72* | 1 | -12 | 2
Fc1ccc(-n2cc(-c3ccccc3)c3c(=S)nc[nH]c32)cc1 | 85* | 3 | 3 | 5
CNC(=O)c1ccc(-c2sc3nc(N4CCOCC4)c4c(c3c2N)CCCC4)o1 | 80* | 2 | -3 | 0
CCOC(=O)N1CCC(NC(=O)CC2C(=O)NCCN2Cc2ccccc2)CC1 (centres undefined) | 2 | 3 | -2 | 1
CCOc1cccc(C=Nc2cc(C)cc(C)c2O)c1O | 93* | 0 | 13 | 0
O=C(Oc1ccc2c(-c3ccccc3)cc(=O)oc2c1)C1CCCCC1 | 88* | 4 | 5 | 0
N#Cc1ccc(C#Cc2ccc3oc4ccccc4c(=O)c3c2)cc1 | -2 | nt | 0 | nt
COc1ccc(-c2cc(-c3ccco3)[nH]c(=O)c2C#N)cc1 | -4 | 1 | -2 | 0
CCCSc1nnc(NC(=O)CSc2sc3c(O)cc(=O)[nH]c3c2C#N)s1 | 2 | 1 | 30 | 14
O=C(COC(=O)CCc1nc2ccccc2c(=O)[nH]1)NCc1ccc(F)cc1 | 50* | 0 | 3 | -3
COc1cc(C(=O)OCC(=O)Nc2cc(S(=O)(=O)N3CCOCC3)ccc2C)ccc1OCC(C)C | 3 | 0 | -17 | -2
O=C(CNC(=O)c1ccc(Cl)cc1)OCC(=O)c1ccccc1 | -2 | 2 | 10 | 0
CCCCCn1c(SCc2ccncc2)nc2cc(C(=O)NCc3ccco3)ccc2c1=O | -4 | 3 | 6 | 16*
O=c1cc(-c2ccncc2)oc2ccccc12 | 53* | 2 | -9 | 1
COc1ccc(-c2cc(=O)oc3c(C)c(O)c(CN(C)C)cc23)cc1 | 70* | 2 | -11 | 2
Cc1ccc(NC(=O)COC(=O)c2ccc(CN3CCCC3=O)cc2)cc1C | -5 | nt | -16 | nt
COc1cc(O)c(C=NN2C(=O)CSC2=S)c(OC)c1 | 62* | nt | nt | nt
O=C(Nc1nc(-c2ccccn2)cs1)c1ccccc1-n1cnnn1 | 63* | 0 | -4 | 1
COc1cccc(-c2cnc3c(NC(C)=O)cc(-c4cc(OC)c(OC)c(OC)c4)cn23)c1 | 57* | nt | nt | nt
O=C(Cn1cc(C(F)(F)F)ccc1=O)N1CCc2ccccc2C1 | 1 | -1 | 5 | -5
COc1ccc(-c2nc(CS(=O)CC(=O)N3CCOCC3)c(C)o2)cc1OC (centres undefined) | 2 | 3 | 0 | 0
SMILES | H9c2 protect | PP5 inh | ATG4B inh | PP1 counter
O=C(NCCOC(=O)c1ccc([N+](=O)[O-])cc1)c1cccnc1 | -2 | 0 | 0 | -2
CN(C)CC(C(=O)c1ccccc1)c1ccccc1 (centres undefined) | -32 | 0 | 4 | 2
CC(C)c1ccc(Nc2nc(N3CCOCC3)nc(N3CCOCC3)n2)cc1 | -5 | nt | nt | nt
COc1ccc(C)cc1NC(=O)CCNC(=O)Cn1cnc2ccccc2c1=O | -2 | 0 | 1 | -2
COc1cccc(CNc2ncnc3ccc(-c4c(C)noc4C)cc23)c1 | -24 | 2 | -1 | 2
Cc1cnc(C=O)c2cccc([N+](=O)[O-])c12 | 57* | nt | nt | nt
O=C1NC(Cc2ccc(O)cc2)c2nc3ccc(F)cc3c(=O)n2-c2cc3ccccc3cc21 (centres undefined) | 95* | nt | nt | nt
Cn1c(=O)c(C(=O)COC(=O)c2cc(-c3ccco3)nc3ccccc23)c(N)n(Cc2ccccc2)c1=O | nt | 1 | nt | 19*

Screening data as filed in PubChem.
